Here are results for 28 molecules from PubChem BioAssay AID1839 (Johns Hopkins Ion Channel Center, 2009).

Screen size: about 2,400 compounds; about 220 (9.2%) were called active. The entries come from a sample that favours actives as a whole. Unmarked numbers belong to inactive results.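 How the source made its calls: active means signal change above the mean of dofetilide-free buffer controls plus 3 SD, so a positive margin; inactive means the rest.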

The test in a line: thallium signal changes without hERG – cell-based, CHO-K1 parental line, FluxOR thallium flux, counter-screen for hERG block protection project, confirmation (AID 1839).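 Further: compounds applied alone with no dofetilide to cells lacking hERG.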 The following applies: CHO-K1 parental cells, FluxOR thallium flux fluorescence; at 10 µM.
`Cn1c(=O)c2c(nc(Cl)n2CC(=O)N2CCCCC2)n(C)c1=O`: the signal change vs control minus 3*SD hit threshold (margin above threshold, higher = more increase) was -27.9%. Turning to `CCOC(=O)N1CCN(C(=O)CN(c2ccc(OCC)cc2)S(C)(=O)=O)CC1`, the signal change vs control minus 3*SD hit threshold (margin above threshold, higher = more increase) is -29.2%. In the case of `COc1cccc(CCNS(=O)(=O)CCNC(=O)c2cccc(OC)c2)c1` it was -25.6%; in that of `CC(C)OC(=O)c1c2nc3ccccc3nc2n2c1[nH]c(=O)c1ccccc12`, 29.4% (active); in that of `CC/C(=N\NC(=S)Nc1cccc(C)c1)c1ccccc1`, -31.9%. In the case of `COCC1CCCN(C(=O)c2ccc3oc(C(C)C)nc3c2)C1` (stereo not drawn) it was -17.8%; in that of `CCOC(=O)c1cccc(C(=O)Nc2nc3ccc(OC)cc3s2)n1`, -31.4%. Consider `Cc1ccc(-c2nc3c(Cl)cc(Cl)cc3c(=O)n2O)cc1`, for which the signal change vs control minus 3*SD hit threshold (margin above threshold, higher = more increase) is 65.6% (active). In the case of `CCC1(C)Cc2c(sc3[nH]c(=S)n(Cc4ccccc4)c(=O)c23)CO1` (stereo not drawn) it was 10.6% (active); in that of `COc1ccc(/C(C)=N/Nc2ccc(C(=O)O)cc2)c(OC)c1`, -36.2%. In the case of `CN1C(=O)CSc2ccc(NC(=O)N3CCc4ccccc43)cc21` it was -32.3%. In the case of `COc1ccc(OC)c(NC(=O)C(=O)NNC(=O)C23CC4CC(CC(C4)C2)C3)c1` it was 42.5% (active). Take `O=C(Nc1ccc2[nH]c(=S)sc2c1)Nc1ccccc1F`: the signal change vs control minus 3*SD hit threshold (margin above threshold, higher = more increase) is -39.7%. In the case of `CC(C)C1Cc2c(sc3[nH]c(=S)n(Cc4ccccc4)c(=O)c23)CO1` (stereo not drawn) it was -10.8%; in that of `C/C(=N\NC(=S)Nc1c(C)cccc1C)c1cc2ccccc2o1`, -26%; in that of `FC(F)(F)c1cnc2c(c1)[nH]c(=S)n2-c1ccc(Cl)cc1`, -16.7%. In the case of `Cc1ccc(NC(=O)c2cc(NC(=O)/C=C\C(=O)O)ccc2N2CCCCC2)cc1` it was -12.7%; in that of `C/C(=C\C(=O)c1ccccc1)NNC(=O)c1ccc(Cl)cc1`, -4.7%; in that of `CCOC(=O)c1[nH]c(=O)[nH]c1COC(=O)c1cc2ccccc2o1`, -34.3%. In the case of `CCNC(=S)Nc1scc(-c2ccccc2)c1C(=O)OCC` it was -20.8%; in that of `COc1cc(C(=O)Nc2ccc(O)cc2C(=O)O)ccc1OC(C)=O`, -19.9%; in that of `CCC1CCCCN1C(=S)NC(=O)c1cccs1` (stereo not drawn), -31.1%.

With `Cc1cc(-c2cccnc2)c(C#N)c(SCc2cccc(F)c2)n1`, the signal change vs control minus 3*SD hit threshold (margin above threshold, higher = more increase) is -37.3%. As for `CCOc1ccccc1NC(=O)C(=O)CC(=O)c1cccc(OC)c1`, the signal change vs control minus 3*SD hit threshold (margin above threshold, higher = more increase) was -25.9%. In the case of `CSC(=S)N/N=C/c1ccc(Br)cc1` it was -17.6%. As to `COc1ccccc1Cn1c(=S)[nH]c2ccc(Br)cc2c1=O`, the signal change vs control minus 3*SD hit threshold (margin above threshold, higher = more increase) was -15.7%. In the case of `CCOC(=O)C1=NN(C(=O)c2ccc(C)cc2)C(O)(c2ccc(Cl)cc2)C1` (stereo not drawn) it was 50.6% (active); in that of `Oc1c(Br)cc(Br)cc1C=Nc1ccc2c(c1)OCCO2`, -5.9%.
